{"source": "PubChem BioAssay AID1159580", "about": "(chemical genetic matrix, 2015)", "experiment": "chemical genetic growth profiling, strain panel (AID 1159580);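 further: tested at 20 µM; growth read once vehicle control cultures reached saturation at 30 °C; 1 = growth at the plate median or of vehicle wells; lower values mean less growth of the strain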", "conditions": "S. cerevisiae deletion strains, growth OD", "note": "About 2,000 (36%) of roughly 5,500 compounds were called active. Another 18% or so got no clear call; they are omitted. The list shows a part of the results. A number with no mark means an inactive call. No stated cut-off is given here; in the data, active means normalized growth mostly below about 0.91 (no sharp cut-off); inconclusive means no clear call, values can overlap the other calls; inactive means mostly above about 0.92.", "data": [{"smiles": "N#Cc1cc(I)c(C#N)c(I)c1", "values": [{"measurement": "normalized growth", "setting": "locus YAL013W, strain DEP1, active compounds read low", "result": "0.765 (active)"}, {"measurement": "normalized growth", "setting": "locus YBR229C, strain ROT2, active compounds read low", "result": "0.771 (active)"}, {"measurement": "normalized growth", "setting": "locus YDL101C, strain DUN1, active compounds read low", "result": "0.72 (active)"}, {"measurement": "normalized growth", "setting": "locus YDL134C, strain PPH21, active compounds read low", "result": 0.978}, {"measurement": "normalized growth", "setting": "locus YDR150W, strain NUM1, active compounds read low", "result": "0.782 (active)"}, {"measurement": "normalized growth", "setting": "locus YEL061C, strain CIN8, active compounds read low", "result": 0.981}, {"measurement": "normalized growth", "setting": "locus YGR078C, strain PAC10, active compounds read low", "result": "0.693 (active)"}, {"measurement": "normalized growth", "setting": "locus YHR030C, strain SLT2, active compounds read low", "result": 0.988}, {"measurement": "normalized growth", "setting": "locus YHR087W, strain rtc3, active compounds read low", "result": "0.737 (active)"}, {"measurement": "normalized growth", "setting": "locus YJR043C, strain POL32, active compounds read low", "result": "0.777 (active)"}, {"measurement": "normalized growth", "setting": "locus YJR075W, strain HOC1, active compounds read low", "result": "0.693 (active)"}, {"measurement": "normalized growth", "setting": "locus YKL190W, strain CNB1, active compounds read low", "result": 0.973}, {"measurement": "normalized growth", "setting": "locus YLR039C, strain RIC1, active compounds read low", "result": 0.905}, {"measurement": "normalized growth", "setting": "locus YLR058C, strain SHM2 (second series), active compounds read low", "result": "0.733 (active)"}, {"measurement": "normalized growth", "setting": "locus YLR085C, strain ARP6, active compounds read low", "result": 0.949}, {"measurement": "normalized growth", "setting": "locus YLR262C, strain YPT6, active compounds read low", "result": 0.94}, {"measurement": "normalized growth", "setting": "locus YML094W, strain GIM5, active compounds read low", "result": 0.98}, {"measurement": "normalized growth", "setting": "locus YMR219W, strain ESC1, active compounds read low", "result": "0.786 (active)"}, {"measurement": "normalized growth", "setting": "locus YMR263W, strain SAP30, active compounds read low", "result": "0.775 (active)"}, {"measurement": "normalized growth", "setting": "locus YMR307W, strain GAS1, active compounds read low", "result": 0.961}, {"measurement": "normalized growth", "setting": "locus YNL153C, strain GIM3, active compounds read low", "result": "0.746 (active)"}, {"measurement": "normalized growth", "setting": "locus YNL298W, strain CLA4 (second series), active compounds read low", "result": 0.937}, {"measurement": "normalized growth", "setting": "locus YNL322C, strain KRE1, active compounds read low", "result": "0.75 (active)"}, {"measurement": "normalized growth", "setting": "locus YNR030W, strain Alg12, active compounds read low", "result": 0.949}, {"measurement": "normalized growth", "setting": "locus YPL055C, strain LGE1, active compounds read low", "result": "0.643 (active)"}, {"measurement": "normalized growth", "setting": "locus YPL241C, strain CIN2, active compounds read low", "result": 0.979}, {"measurement": "normalized growth", "setting": "locus YPR135W, strain CTF4, active compounds read low", "result": 1.01}]}, {"smiles": "CC(=CC1CCC(C)C2C1=C(C)CC2O)C(=O)O", "note": "(stereo not drawn)", "values": [{"measurement": "normalized growth", "setting": "locus YAL021C, strain ccr4, active compounds read low", "result": 1.01}, {"measurement": "normalized growth", "setting": "locus YAL026C, strain drs2, active compounds read low", "result": 1.04}, {"measurement": "normalized growth", "setting": "locus YAL030W, strain snc1, active compounds read low", "result": 1.01}, {"measurement": "normalized growth", "setting": "locus YBL061C, strain skt5, active compounds read low", "result": 1.02}, {"measurement": "normalized growth", "setting": "locus YBR009C, strain hhf1, active compounds read low", "result": 1.01}, {"measurement": "normalized growth", "setting": "locus YBR023C, strain chs3, active compounds read low", "result": 1.02}, {"measurement": "normalized growth", "setting": "locus YBR171W, strain sec66, active compounds read low", "result": 1.02}, {"measurement": "normalized growth", "setting": "locus YBR231C, strain swc5, active compounds read low", "result": 1.02}, {"measurement": "normalized growth", "setting": "locus YBR279W, strain paf1, active compounds read low", "result": 1.02}, {"measurement": "normalized growth", "setting": "locus YCL011C, strain gbp2, active compounds read low", "result": 1.02}, {"measurement": "normalized growth", "setting": "locus YCL016C, strain dcc1, active compounds read low", "result": 1.01}, {"measurement": "normalized growth", "setting": "locus YCL061C, strain MRC1, active compounds read low", "result": 1.02}, {"measurement": "normalized growth", "setting": "locus YCL069W, strain vba3, active compounds read low", "result": 1.01}, {"measurement": "normalized growth", "setting": "locus YCR088W, strain abp1, active compounds read low", "result": 1.01}, {"measurement": "normalized growth", "setting": "locus YDL005C, strain med2, active compounds read low", "result": 1.03}, {"measurement": "normalized growth", "setting": "locus YDL040C, strain nat1, active compounds read low", "result": 1.01}, {"measurement": "normalized growth", "setting": "locus YDR001C, strain nth1, active compounds read low", "result": 1.01}, {"measurement": "normalized growth", "setting": "locus YDR069C, strain doa4, active compounds read low", "result": 1}, {"measurement": "normalized growth", "setting": "locus YDR137W, strain rgp1, active compounds read low", "result": 1.04}, {"measurement": "normalized growth", "setting": "locus YDR159W, strain sac3, active compounds read low", "result": 1.04}, {"measurement": "normalized growth", "setting": "locus YDR195W, strain ref2", "result": 1.02}, {"measurement": "normalized growth", "setting": "locus YDR297W, strain sur2, active compounds read low", "result": 1.02}, {"measurement": "normalized growth", "setting": "locus YDR334W, strain swr1, active compounds read low", "result": 1.02}, {"measurement": "normalized growth", "setting": "locus YDR335W, strain msn5, active compounds read low", "result": 1.02}, {"measurement": "normalized growth", "setting": "locus YDR392W, strain spt3, active compounds read low", "result": 0.944}, {"measurement": "normalized growth", "setting": "locus YEL003W, strain gim4, active compounds read low", "result": 1.02}, {"measurement": "normalized growth", "setting": "locus YEL037C, strain rad23, active compounds read low", "result": 1.01}, {"measurement": "normalized growth", "setting": "locus YEL061C, strain CIN8 (second series), active compounds read low", "result": 1.02}, {"measurement": "normalized growth", "setting": "locus YER015W, strain faa2, active compounds read low", "result": 1.03}, {"measurement": "normalized growth", "setting": "locus YER016W, strain bim1, active compounds read low", "result": 1.02}, {"measurement": "normalized growth", "setting": "locus YER111C, strain swi4, active compounds read low", "result": 1.01}, {"measurement": "normalized growth", "setting": "locus YER155C, strain BEM2 (second series), active compounds read low", "result": 1.03}, {"measurement": "normalized growth", "setting": "locus YFR010W, strain ubp6, active compounds read low", "result": 1.03}, {"measurement": "normalized growth", "setting": "locus YGL167C, strain pmr1, active compounds read low", "result": 1.01}, {"measurement": "normalized growth", "setting": "locus YGL173C, strain kem1, active compounds read low", "result": 1.03}, {"measurement": "normalized growth", "setting": "locus YGL227W, strain vid30, active compounds read low", "result": 1.01}, {"measurement": "normalized growth", "setting": "locus YGL240W, strain doc1, active compounds read low", "result": 1.02}, {"measurement": "normalized growth", "setting": "locus YGL253W, strain hxk2, active compounds read low", "result": 1.03}, {"measurement": "normalized growth", "setting": "locus YHR013C, strain ard1, active compounds read low", "result": 1.03}, {"measurement": "normalized growth", "setting": "locus YHR027C, strain rpn1, active compounds read low", "result": 1.04}, {"measurement": "normalized growth", "setting": "locus YHR142W, strain chs7, active compounds read low", "result": 1.02}, {"measurement": "normalized growth", "setting": "locus YJL092W, strain hpr5, active compounds read low", "result": 1.02}, {"measurement": "normalized growth", "setting": "locus YJL095W, strain BCK1 (second series), active compounds read low", "result": 1.02}, {"measurement": "normalized growth", "setting": "locus YJL115W, strain asf1, active compounds read low", "result": 1.02}, {"measurement": "normalized growth", "setting": "locus YJL129C, strain trk1, active compounds read low", "result": 1.04}, {"measurement": "normalized growth", "setting": "locus YJL154C, strain vps35, active compounds read low", "result": 1.01}, {"measurement": "normalized growth", "setting": "locus YJL164C, strain tpk1, active compounds read low", "result": 1.01}, {"measurement": "normalized growth", "setting": "locus YJL166W, strain qcr8, active compounds read low", "result": 1.02}, {"measurement": "normalized growth", "setting": "locus YKL160W, strain elf1, active compounds read low", "result": 1}, {"measurement": "normalized growth", "setting": "locus YKR026C, strain gcn3, active compounds read low", "result": 1.01}, {"measurement": "normalized growth", "setting": "locus YKR091W, strain srl3, active compounds read low", "result": 1.02}, {"measurement": "normalized growth", "setting": "locus YLL001W, strain dnm1, active compounds read low", "result": 1.03}, {"measurement": "normalized growth", "setting": "locus YLL026W, active compounds read low", "result": 1.03}, {"measurement": "normalized growth", "setting": "locus YLL041C, strain sdh2, active compounds read low", "result": 1.01}, {"measurement": "normalized growth", "setting": "locus YLR027C, strain aat2, active compounds read low", "result": 1.02}, {"measurement": "normalized growth", "setting": "locus YLR221C, strain rsa3, active compounds read low", "result": 1.01}, {"measurement": "normalized growth", "setting": "locus YLR258W, strain gsy2, active compounds read low", "result": 1.01}, {"measurement": "normalized growth", "setting": "locus YLR262C, strain YPT6 (second series), active compounds read low", "result": 1.02}, {"measurement": "normalized growth", "setting": "locus YLR320W, strain mms22, active compounds read low", "result": 1.02}, {"measurement": "normalized growth", "setting": "locus YLR342W, strain FKS1, active compounds read low", "result": 1.02}, {"measurement": "normalized growth", "setting": "locus YLR357W, strain rsc2, active compounds read low", "result": 0.995}, {"measurement": "normalized growth", "setting": "locus YLR370C, strain arc18, active compounds read low", "result": 0.997}, {"measurement": "normalized growth", "setting": "locus YLR384C, strain iki3, active compounds read low", "result": 1.02}, {"measurement": "normalized growth", "setting": "locus YML120C, strain ndi1, active compounds read low", "result": 1.02}, {"measurement": "normalized growth", "setting": "locus YMR058W, strain fet3, active compounds read low", "result": 1.03}, {"measurement": "normalized growth", "setting": "locus YMR125W, strain sto1, active compounds read low", "result": 0.987}, {"measurement": "normalized growth", "setting": "locus YMR129W, active compounds read low", "result": 1.02}, {"measurement": "normalized growth", "setting": "locus YMR205C, strain PFK2, active compounds read low", "result": 1.02}, {"measurement": "normalized growth", "setting": "locus YMR231W, strain pep5, active compounds read low", "result": 1.02}, {"measurement": "normalized growth", "setting": "locus YNL071W, strain lat1, active compounds read low", "result": 1.03}, {"measurement": "normalized growth", "setting": "locus YNL209W, strain ssb2, active compounds read low", "result": 1.03}, {"measurement": "normalized growth", "setting": "locus YNL248C, strain rpa49, active compounds read low", "result": 1.07}, {"measurement": "normalized growth", "setting": "locus YNL322C, strain KRE1 (second series), active compounds read low", "result": 1.01}, {"measurement": "normalized growth", "setting": "locus YNR049C, strain mso1, active compounds read low", "result": 1.01}, {"measurement": "normalized growth", "setting": "locus YOR001W, strain rrp6, active compounds read low", "result": 1.04}, {"measurement": "normalized growth", "setting": "locus YOR070C, strain gyp1, active compounds read low", "result": 1}, {"measurement": "normalized growth", "setting": "locus YOR080W, strain dia2, active compounds read low", "result": 1.02}, {"measurement": "normalized growth", "setting": "locus YOR083W, strain WHI5, active compounds read low", "result": 1.01}, {"measurement": "normalized growth", "setting": "locus YOR106W, strain vam3, active compounds read low", "result": 1.01}, {"measurement": "normalized growth", "setting": "locus YOR265W, strain rbl2, active compounds read low", "result": 1.02}, {"measurement": "normalized growth", "setting": "locus YOR270C, strain vph1, active compounds read low", "result": 1.07}, {"measurement": "normalized growth", "setting": "locus YOR290C, strain snf2, active compounds read low", "result": 0.989}, {"measurement": "normalized growth", "setting": "locus YPL051W, strain arl3, active compounds read low", "result": 1.03}, {"measurement": "normalized growth", "setting": "locus YPL078C, strain atp4, active compounds read low", "result": 1.01}, {"measurement": "normalized growth", "setting": "locus YPL106C, strain sse1, active compounds read low", "result": 1.03}, {"measurement": "normalized growth", "setting": "locus YPL240C, strain hsp82, active compounds read low", "result": 1.02}]}]}
